Among the test systems are BT-549 breast; MDA-MB-435 melanoma; SW-620 colon; MCF7 breast; HCT-116 colon; HCC-2998 colon; KM12 colon.
Assay in all cases: NCI-60 one-dose screen, 48 h (100 = growth as untreated, 0 = no growth, -100 = all killed)
Details in all cases: 10 µM unless noted

Each structure is given as a SMILES string. The panel holds about 83,000 compounds, 20% with a hit somewhere; the sample as a whole holds those more often.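 Negative percent growth values reflect cell death: -40 means 40% of the cells present at the start died, and -100 means all died.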 Unmarked numbers belong to inactive results. Active and inactive are the calls of the source. The calls were made as follows: active = growth percent below 10; inactive = the rest.

`CCOC(=O)c1sc(/N=C2\NC(=O)/C(=C/c3ccc(N4CCN(C)CC4)cc3)S2)nc1C`: the growth in the experiment with BT-549 breast was 95%; with MDA-MB-435 melanoma, 106%; with SW-620 colon, 120%; in the experiment on MCF7 breast it was 84%; in the experiment with HCT-116 colon, 103%; in the experiment with HCC-2998 colon it was 94.7%. The growth in the experiment with KM12 colon was 95.4%.
As to `N#CC1C(c2ccc(Cl)cc2)=Nc2c(c(-c3ccccc3)nn2-c2ccccc2)C12C(=O)Nc1ccc(Cl)cc12` (centres undefined), the growth in the experiment on BT-549 breast is 50%; in the experiment on MDA-MB-435 melanoma, 34.5%; with SW-620 colon, 42.1%; in the experiment with MCF7 breast, 28.4%; with HCT-116 colon it was 26.2%; with HCC-2998 colon, 55.2%. Also, in the experiment with KM12 colon, the growth is 26.1%.
`Cc1nccc2c3ccc(OCc4cn(-c5ccc(Cl)cc5)nn4)cc3n(CC(C)C)c12`: the growth with BT-549 breast is 28.3%; in the experiment on MDA-MB-435 melanoma, 30.6%; in the experiment with SW-620 colon, 24.4%; with MCF7 breast, 13%; with HCT-116 colon, 10.8%; with HCC-2998 colon, 31.2%. Further, in the experiment on KM12 colon, the growth is 19.3%.
Consider `O=C(CN1N=C(c2ccc(F)cc2)CCC1=O)Nc1nc2ccccc2s1`, for which the growth with BT-549 breast was -71.2% (active); with MDA-MB-435 melanoma, 99.9%; in the experiment with SW-620 colon, 57.8%; in the experiment on MCF7 breast, 87.4%; in the experiment on HCT-116 colon it was 70.7%; with HCC-2998 colon, 95.7%. The growth with KM12 colon is 45.1%.
On to `CCCCCCCCCCCCCC1=NCC[N+]1(CCO)Cc1ccccc1` (centres undefined), for which the growth is -50.7% (active) with BT-549 breast; -91.8% (active) in the experiment on MDA-MB-435 melanoma; -78.2% (active) in the experiment with SW-620 colon; -84.8% (active) in the experiment with MCF7 breast; -90.8% (active) in the experiment on HCT-116 colon; -75.3% (active) with HCC-2998 colon. For the same compound, the growth in the experiment with KM12 colon was -85.1% (active).
For the compound `Nc1c(C(=O)Nc2ccccn2)sc2nc3c(cc12)CCCC3`, the growth in the experiment with BT-549 breast is 44%; in the experiment with MDA-MB-435 melanoma it was -24.6% (active); in the experiment on SW-620 colon, 40.2%; with MCF7 breast it was 24.2%; in the experiment with HCT-116 colon, 13.6%; in the experiment with HCC-2998 colon, 57.1%. Also, in the experiment on KM12 colon, the growth was 30.8%.
Consider `CC(=O)Nc1nc2c(c(N)c1C#N)C(c1cccc(Cl)c1)C1=C(CCCC1=O)N2c1sc2c(c1C#N)CCCC2` (centres undefined), for which the growth with BT-549 breast is 45.9%; with MDA-MB-435 melanoma, 65.5%; in the experiment on SW-620 colon, 80.3%; in the experiment on MCF7 breast, 20.7%; with HCT-116 colon it was 33.3%; in the experiment on HCC-2998 colon it was 45.7%. Besides, the growth with KM12 colon was 49.1%.
For `CC(=O)c1cnc(-c2ccccc2)nc1CBr`, the growth in the experiment on BT-549 breast was 70.3%; in the experiment on MDA-MB-435 melanoma, 86.4%; with SW-620 colon, 39.6%; with MCF7 breast it was 52.2%; in the experiment on HCT-116 colon it was 28.4%; in the experiment with HCC-2998 colon, 99.8%. In the experiment with KM12 colon, the growth is 95.2%.
On to `NS(=O)(=O)c1ccc(-n2ncc(NC(=O)Nc3ccc(S(=O)(=O)Nc4nccs4)cc3)c2-c2ccccc2)cc1`, for which the growth in the experiment with BT-549 breast was 103%; with MDA-MB-435 melanoma, 98.1%; in the experiment with SW-620 colon, 98.5%; in the experiment on MCF7 breast, 92%; in the experiment with HCT-116 colon, 93%; in the experiment with HCC-2998 colon, 107%. Further, the growth with KM12 colon was 108%.
For `Nc1c(C(=O)c2ccccc2)sc2nc(-c3cc4ccccc4o3)cc(-c3ccc(Cl)cc3)c12`, the growth was 97.9% with BT-549 breast; 108% in the experiment with MDA-MB-435 melanoma; 118% in the experiment with SW-620 colon; 92% in the experiment with MCF7 breast; 101% in the experiment with HCT-116 colon; 108% in the experiment on HCC-2998 colon. Besides, the growth in the experiment on KM12 colon is 93.4%.
With `COC(=O)/C=C1\SC(=Nc2ccc(F)cc2)N(CCc2c[nH]c3ccccc23)C1=O`, the growth was 88.4% in the experiment on BT-549 breast; 114% in the experiment on MDA-MB-435 melanoma; 106% in the experiment on SW-620 colon; 74.9% in the experiment on MCF7 breast; 87.8% in the experiment with HCT-116 colon; 102% in the experiment with HCC-2998 colon. The growth in the experiment on KM12 colon is 100%.
Consider `CCCn1c2cc(OCc3cn(-c4ccc(Cl)cc4)nn3)ccc2c2ccnc(C)c21`, for which the growth in the experiment on BT-549 breast was 87.2%; with MDA-MB-435 melanoma, 101%; with SW-620 colon, 74.8%; in the experiment with MCF7 breast, 73.3%; in the experiment with HCT-116 colon, 41.6%; in the experiment with HCC-2998 colon it was 92.7%. Moreover, the growth in the experiment with KM12 colon was 74.1%.
Turning to `CN1CCN(CC#CCOC(=O)CNC(=O)[C@]23CCC(C)(C)C[C@H]2C2=CC[C@@H]4[C@@]5(C)CC[C@H](O)C(C)(C)[C@@H]5CC[C@@]4(C)[C@]2(C)CC3)CC1`, the growth in the experiment on BT-549 breast was 88.9%; with MDA-MB-435 melanoma, 101%; in the experiment on SW-620 colon, 86.8%; in the experiment on MCF7 breast it was 72%; in the experiment with HCT-116 colon it was 76.2%; with HCC-2998 colon, 106%. Besides, in the experiment on KM12 colon, the growth is 94.5%.
As to `COc1ccc(-n2cc(-c3ccc(Cl)c(Cl)c3)[nH]c2=O)cc1OC`, the growth in the experiment on BT-549 breast was 94.2%; in the experiment with MDA-MB-435 melanoma it was 99.7%; in the experiment on SW-620 colon it was 73.5%; with MCF7 breast, 84.7%; in the experiment with HCT-116 colon, 90.4%; in the experiment with HCC-2998 colon it was 96%. The growth in the experiment on KM12 colon was 95.3%.
For the compound `CC1CCN(CCCCCOc2ccc3oc4cc(Cl)ccc4c(=O)c3c2)CC1`, the growth is 81.8% in the experiment on BT-549 breast; 3.73% (active) in the experiment with MDA-MB-435 melanoma; 36.8% in the experiment on SW-620 colon; 45.9% in the experiment on MCF7 breast; 23.3% with HCT-116 colon; 79.3% in the experiment with HCC-2998 colon. Also, in the experiment on KM12 colon, the growth is 49.5%.
As to `N#Cc1ccc(Oc2ccc3ccc(=O)oc3c2)cc1`, the growth is 110% in the experiment on BT-549 breast; 120% in the experiment on MDA-MB-435 melanoma; 96.5% with SW-620 colon; 97.3% in the experiment on MCF7 breast; 91.5% in the experiment on HCT-116 colon; 104% in the experiment on HCC-2998 colon. Further, the growth in the experiment on KM12 colon was 96.2%.
With `COc1ccccc1Nc1nnc(-c2ccc(Cl)cc2)o1`, the growth with BT-549 breast was 56.9%; in the experiment with MDA-MB-435 melanoma, -5.9% (active); with SW-620 colon it was 20.9%; with MCF7 breast, 17.1%; with HCT-116 colon, 34.1%; in the experiment with HCC-2998 colon, 82%. Besides, the growth with KM12 colon was 23.9%.

For the origin of these results see PubChem BioAssay (NCI).
